# Assay results from PubChem BioAssay (NCATS).
# “And” between values parts separate entries of the source, which are not always exact repeats. Equal values may be shown once. Inconclusive results are not listed. Where a call stands in place of a potency, no number is given. The source made the active and inactive calls. Unless noted, calls come from the whole dose curve; as a rule, active = well fitted curve in the direction sought with a large enough effect; inconclusive = small, poorly fitted or top-dose-only effect, or another doubt; inactive = no such curve, though single readings can be large; an effect the other way counts as inactive or inconclusive.
# Experiments:
# [1] = molecular target: Cellular tumor antigen p53 (Homo sapiens) (UniProt P04637); assay: Primary qHTS for small molecule compounds that upregulate eGFP-tagged delta133p53alpha (in N-terminal) cells. (AID 2060322); conditions: NCI-H358 eGFP-delta133p53alpha fluorescence, 24 h; activation: hits give high values; note: nearly all actives have a fitted effect of over 75% in size; for activation: series mostly up to about 56 µM
# Cellular tumor antigen p53 (Homo sapiens), sequence (P04637 whole entry, looked up): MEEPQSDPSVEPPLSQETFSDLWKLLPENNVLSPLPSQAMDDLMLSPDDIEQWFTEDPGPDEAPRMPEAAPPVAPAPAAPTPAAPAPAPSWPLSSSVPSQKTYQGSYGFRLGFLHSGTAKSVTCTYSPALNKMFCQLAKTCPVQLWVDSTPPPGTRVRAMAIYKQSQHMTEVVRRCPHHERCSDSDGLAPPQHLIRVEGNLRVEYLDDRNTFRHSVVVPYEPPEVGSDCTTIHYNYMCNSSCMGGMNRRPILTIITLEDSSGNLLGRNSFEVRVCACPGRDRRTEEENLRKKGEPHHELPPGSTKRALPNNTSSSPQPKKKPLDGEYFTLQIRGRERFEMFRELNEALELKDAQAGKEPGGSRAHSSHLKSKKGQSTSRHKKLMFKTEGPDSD
# How it was run: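 NCI-H358 cells pre-induced 24 h with 10 ng/ml doxycycline to express N-terminal eGFP-delta133p53alpha, then dosed 24 h at 37C without doxycycline; fixed, Hoechst-stained, GFP intensity by laser scanning cytometry, normalized to DMSO (0%) and 57.5 uM 5-azacytidine (100%).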
# [2] = BET inhibitor-based combinations targeting novel dependencies in MECOM-rearranged (r) AML: MV-4-11 cell line (AID 2202233); note: nearly all actives have a fitted effect of over 45% in size
# How it was run: (§1)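 Cells were plated at 500 per well and exposed to each drug across an 11-point dose range for 48 hr at standard incubator conditions. Viability was read by CellTiter-Glo luminescence, and activity was expressed as AUC and per-cell-line Z-transformed AUC.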
# [3] = BET inhibitor-based combinations targeting novel dependencies in MECOM-rearranged (r) AML: OCI-AML3 cell line (AID 2202232); conditions: Potency: OCI-AML3 viability; note: nearly all actives have a fitted effect of over 35% in size
# How it was run: (§2)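 500 cells/well; 11-pt dose curve; 48 h, standard incubator; CellTiter-Glo luminescence after 15 min RT; DMSO/empty-well normalization; AUC plus Z-AUC (mean-centered within each line).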
# [4] = BET inhibitor-based combinations targeting novel dependencies in MECOM-rearranged (r) AML: UCSD-AML1 cell line (AID 2202235); note: nearly all actives have a fitted effect of over 40% in size
# How it was run: as §1
# [5] = BET inhibitor-based combinations targeting novel dependencies in MECOM-rearranged (r) AML: HNT-34 cell line (AID 2202234); note: nearly all actives have a fitted effect of over 35% in size
# How it was run: as §1
# [6] = BET inhibitor-based combinations targeting novel dependencies in MECOM-rearranged (r) AML: AML-191 cell line (AID 2202236; note: nearly all actives have a fitted effect of over 35% in size)
# How it was run: as §2
# [7] = BET inhibitor-based combinations targeting novel dependencies in MECOM-rearranged (r) AML: AML-194 cell line (AID 2202237; note: nearly all actives have a fitted effect of over 40% in size)
# How it was run: as §2
# [8] = molecular target: Cellular tumor antigen p53 (Homo sapiens) (UniProt P04637); assay: Primary qHTS for small molecule compounds that upregulate eGFP-tagged delta133p53alpha (in C-terminal) cells. (AID 2060324)
# How it was run: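 NCI-H358 cells pre-induced 24 h with 100 ng/ml doxycycline to express delta133p53alpha-eGFP, then dosed in doxycycline-free medium for 24 h at 37C. Fixed, Hoechst-stained; GFP intensity by laser scanning cytometry, normalized to DMSO wells.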
# [9] = molecular target: Aldehyde dehydrogenase, mitochondrial (Homo sapiens) (UniProt P05091); assay: qHTS for Inhibitors of the Aldehyde Dehydrogenase Family (ALDH2) Validation screens (AID 2061302; active = well fitted inhibition curve with a large enough effect; title and protocol of this record describe different tests)
# Potency is the fitted concentration of half-maximal effect.
structure (smiles),measurement,setting,value
C[C@@H]1C[C@H]2[C@@H]3CCC4=CC(=O)C=C[C@]4(C)[C@@]3(Cl)[C@@H](O)C[C@]2(C)[C@@]1(OC(=O)c1ccco1)C(=O)CCl,activation,[1],19.9% (inactive)
same,Potency,[2],23.5 µM (active)
O=C(Cc1cccc(OC(F)(F)F)c1)Nc1ccc(CCCCc2nnc(NC(=O)Cc3ccccn3)s2)nn1,activation,[1],7.71% (inactive)
same,Potency,[3],inactive
same,Potency,[4],0.0209 µM (active)
CC(C)(C)c1cnc(CSc2cnc(NC(=O)C3CCNCC3)s2)o1,Potency,[1],0.968 µM (active)
same,Potency,[3],0.372 µM (active)
same,Potency,[5],0.235 µM (active)
same,Potency,[6],0.742 µM (active)
same,Potency,[7],0.742 µM (active)
C[C@]12CCC(=O)C=C1[C@@H]1C[C@@H]1[C@H]1[C@@H]3[C@@H]4C[C@@H]4[C@@]4(CCC(=O)O4)[C@@]3(C)CC[C@@H]12,activation,[1],-15.3% (inactive)
same,Potency,[3],8.33 µM (active)
same,Potency,[2],16.6 µM (active)
same,Potency,[7],inactive
C=C1C(=O)OC(CCCCCCCC)C1C(=O)O (centres undefined),activation,[1],-0.0763% (inactive)
same,Potency,[2],inactive
same,Potency,[5],inactive
same,Potency,[4],inactive
same,Potency,[6],inactive
same,Potency,[7],inactive
C[C@@H]1CN(CC(=O)Nc2ccc3c(c2)Cc2cccc(-c4cc(=O)cc(N5CCOCC5)o4)c2S3)C[C@H](C)O1,Potency,[1],27.3 µM (active)
same,Potency,[2],14.8 µM (active)
CNC(=O)c1cc(COc2nnc(Nc3ccc(Cl)cc3)c3ccoc23)ccn1,activation,[1],-2.64% (inactive)
same,Potency,[3],inactive
same,Potency,[6],inactive
same,Potency,[7],inactive
COC(=O)C1=C(C)NC(C)=C(C(=O)OCCN2CCN(C(c3ccccc3)c3ccccc3)CC2)C1c1cccc([N+](=O)[O-])c1 (centres undefined),activation,[1],-17.6% (inactive)
same,Potency,[2],18.6 µM (active)
same,Potency,[5],23.5 µM (active)
same,Potency,[4],inactive
same,Potency,[6],26.3 µM (active)
CN1CCC(=C2c3ccccc3CCc3sccc32)CC1,activation,[1],-15.1% (inactive) and 66.1% (inactive)
same,Potency,[2],33.2 µM (active)
C#Cc1cccc(Nc2ncnc3cc(OCCOC)c(OCCO)cc23)c1,activation,[1],34% (inactive)
same,Potency,[2],2.63 µM (active)
same,Potency,[5],2.63 µM (active)
same,Potency,[4],13.2 µM (active)
same,Potency,[6],16.6 µM (active)
COc1c(N2C[C@@H]3CCCN[C@H]3C2)c(F)cc2c(=O)c(C(=O)O)cn(C3CC3)c12,activation,[1],0.987% (inactive)
same,Potency,[3],inactive
same,Potency,[5],inactive
same,Potency,[6],inactive
same,Potency,[7],inactive
COc1ccc(CC2SC(=O)NC2=O)cc1C(=O)NCc1ccc(C(F)(F)F)cc1 (centres undefined),activation,[1],-5.55% (inactive)
same,Potency,[4],inactive
same,Potency,[6],inactive
same,Potency,[7],inactive
Oc1ccc(C2CCN(c3ccnc4ccccc34)CC2)cc1O,activation,[1],25.9% (inactive)
same,Potency,[2],9.34 µM (active)
same,Potency,[4],inactive
CC[C@H](C)n1cc(C)c2c(C(=O)NCc3c(C)cc(C)[nH]c3=O)cc(-c3ccc(N4CCNCC4)nc3)cc21,activation,[1],-13% (inactive)
same,Potency,[2],18.6 µM (active)
same,Potency,[7],inactive
CN=c1nc(-c2ccccc2)n(-c2ccccc2)s1,Potency,[8],inactive
O=C1CSC(=O)N1C(CCc1ccncc1)COc1ccc(-c2cccc([N+](=O)[O-])c2)cc1 (centres undefined),activation,[1],-7.57% (inactive)
same,Potency,[2],16.6 µM (active)
same,Potency,[4],inactive
CC(Cc1ccc(O)c(O)c1)(NN)C(=O)O (centres undefined),activation,[1],-5.67% (inactive)
same,Potency,[2],inactive
same,Potency,[4],inactive
same,Potency,[6],inactive
same,Potency,[7],inactive
Cc1nnc(NS(=O)(=O)c2ccc(N)cc2)s1,activation,[1],-14.2% (inactive) and -3.76% (inactive)
same,Potency,[2],inactive
same,Potency,[4],inactive
same,Potency,[6],inactive
same,Potency,[7],inactive
CCCCc1oc2ccccc2c1C(=O)c1cc(I)c(OCCN(CC)CC)c(I)c1,activation,[1],-16.4% (inactive) and -32.6% (inactive)
same,Potency,[2],18.6 µM (active)
same,Potency,[4],23.5 µM (active)
same,Potency,[6],20.9 µM (active)
CCc1ccc(CCOc2ccc(CC3SC(=O)NC3=O)cc2)nc1 (centres undefined),activation,[1],7.53% (inactive) and -1.15% (inactive)
same,Potency,[7],5.25 µM (active)
CC[C@@H]([C@H](C)O)n1ncn(-c2ccc(N3CCN(c4ccc(OCC5CO[C@@](Cn6cncn6)(c6ccc(F)cc6F)C5)cc4)CC3)cc2)c1=O (some centres undefined),activation,[1],7.66% (inactive)
same,Potency,[4],inactive
Clc1ccc(COC(Cn2ccnc2)c2ccc(Cl)cc2Cl)c(Cl)c1 (centres undefined),activation,[1],-18.8% (inactive)
same,Potency,[4],inactive
same,Potency,[7],26.3 µM (active)
Cc1cc2c(F)c(Oc3ncnn4cc(OC[C@@H](C)O)c(C)c34)ccc2[nH]1,activation,[1],-34.1% (inactive)
same,Potency,[4],inactive
O=C(c1ccc(F)cc1)N1CCC[C@H](c2nc(-c3ccc(F)cc3)no2)C1,activation,[1],6.17% (inactive)
same,Potency,[2],18.6 µM (active)
same,Potency,[4],inactive
same,Potency,[7],inactive
O=c1cc(-c2ccccc2)oc2cc(O)c(O)c(O)c12,activation,[1],-1.25% (inactive)
same,Potency,[6],18.6 µM (active)
O=C(CCc1ccncc1)NNC(=O)N1Cc2ccccc2Oc2ccc(Cl)cc21,Potency,[8],inactive
same,Potency,[9],inactive
C[N+]1(CCCCC[N+]2(C)CCCC2)CCCC1,Potency,[8],inactive
same,Potency,[9],inactive
S=C(S)N1CCCC1,Potency,[8],15.1 µM (active)
same,Potency,[9],3.16 µM (active)
C#CCN(C)CCCOc1ccc(Cl)cc1Cl,Potency,[8],inactive
same,Potency,[9],inactive
N=c1c[n+](N2CCOCC2)[n-]o1,Potency,[8],inactive
same,Potency,[9],inactive
Cc1cccc(C(=O)NCN2CCN(c3ccccc3C#N)CC2)c1,Potency,[8],inactive
same,Potency,[9],inactive
CCOC(=O)O[C@]1(C(=O)OCCl)CC[C@H]2[C@@H]3CCC4=CC(=O)C=C[C@]4(C)[C@H]3[C@@H](O)C[C@@]21C,activation,[1],-7.34% (inactive)
same,Potency,[2],inactive
same,Potency,[5],inactive
same,Potency,[7],inactive
Nc1nc(N)c2nc(-c3cccc(O)c3)c(-c3cccc(O)c3)nc2n1,Potency,[1],24.3 µM (active)
same,Potency,[5],inactive
same,Potency,[4],inactive
same,Potency,[6],18.6 µM (active)
same,Potency,[7],inactive
CCCCOc1cc(CC2CNC(=O)N2)ccc1OC (centres undefined),Potency,[8],inactive
same,Potency,[9],inactive
CCCN(CCc1ccccc1)C1CCc2c(O)cccc2C1 (centres undefined),Potency,[8],inactive
same,Potency,[9],inactive
Cc1cccc(CN2CCN(C(c3ccccc3)c3ccc(Cl)cc3)CC2)c1 (centres undefined),activation,[1],5.02% (inactive) and 0.39% (inactive)
same,Potency,[6],inactive
C=CCn1c(=O)c2c(nc(-c3ccc(S(=O)(=O)O)cc3)n2C)n(C)c1=O,Potency,[8],inactive
same,Potency,[9],inactive
CCCCCCCc1ccc(CCc2cccc(O)c2C(=O)O)cc1,activation,[1],-21.9% (inactive) and 7.82% (inactive)
same,Potency,[7],inactive
O=[N+]([O-])c1ccc2c(c1)S(=O)(=O)C=C2,Potency,[8],30.1 µM (active)
O=C(NCCCNc1nc(Nc2cccc(NC(=O)N3CCCC3)c2)ncc1I)c1cccs1,activation,[1],9.72% (inactive)
same,Potency,[4],5.25 µM (active)
O=C(O)c1c(Cl)c(Cl)c(Cl)c(Cl)c1-c1c2cc(I)c(=O)c(I)c-2oc2c(I)c(O)c(I)cc12,activation,[1],-18.2% (inactive)
same,Potency,[2],inactive
same,Potency,[4],5.9 µM (active)
CC(C)Oc1ccc2c(=O)c(-c3ccccc3)coc2c1,activation,[1],-6.21% (inactive) and -9.21% (inactive) and 6.6% (inactive)
same,Potency,[5],inactive
same,Potency,[4],inactive
same,Potency,[7],inactive
N#CC(c1ccc(Cl)cc1)c1c(Cl)cc(-n2ncc(=O)[nH]c2=O)cc1Cl (centres undefined),activation,[1],-23% (inactive)
same,Potency,[2],inactive
same,Potency,[6],16.6 µM (active)
same,Potency,[7],inactive
Cc1nc2ccc(C(=O)N3CCC4(CC3)CC(=O)c3c(cnn3C(C)C)C4)cc2[nH]1,activation,[1],23% (inactive)
same,Potency,[4],inactive
same,Potency,[7],inactive
